This note sets out measurements from PubChem BioAssay (NCATS).

For assay [1] the following is noted: Ebola virus entry assay, blue channel fluorescence.
The conditions of assay [2]: Ebola virus entry cell assay, ratio channel.
Assay [3] in a line: High-throughput drug toxicity screening in the BPDCN cell line Gen2.2 (AID 1224824).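 Also: cells exposed to compounds for 48 h before reading.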 The conditions noted are these: Gen2.2 BPDCN cells; at 45.8 µM (top of the series) unless noted. In short, it runs like this:
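Gen2.2 cells, 500 per well in phenol red-free RPMI with 10% FBS, exposed to compounds 48 h at 37 C, 5% CO2; viability by CellTiter-Glo luminescence. Percent activity scaled to DMSO (100%) and 9.2 uM bortezomib final (0%).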

The conditions of assay [4]: Ebola virus entry reporter assay, green channel fluorescence. In general terms: Reporter assays use an easily measured gene product as a stand-in for the process of interest.
For assay [5] the following is noted: Ebola virus entry assay, reporter ratio channel; AC50: Channel type: primary unless noted; outcome: Channel type: primary unless noted.
For assay [6] the following is noted: Ebola virus entry assay, blue channel (ratio component).
Assay [7] can be described thus: Immunotoxin (SS1P) sensitization/mitigation study. Vehicle arm (DMEM) (AID 1159513). Also: potency is read from the fitted curve at half-maximal effect. The settings on record: cell viability with vehicle (DMEM); series mostly up to 46.1 µM.

For some of these results: Measured potencies and affinities stand elsewhere. Calls of active or inactive are those of the source. Where a SMILES comes first, the peptide text is derived from it. Bridges are numbered along the chain shown (N, C = ends). [ ]: non-standard residue; d: D form. The star is where a group is joined. Dab(CH2SO3H) = N[C@@H](CCNCS(=O)(=O)O)C(=O)O; X1 = CC[C@@H](C)CCCCC(=O)*; Dab = NCC[C@H](N)C(=O)O

With `Cc1onc(-c2ccccc2)c1C(=O)N[C@@H]1C(=O)N2[C@@H](C(=O)O)C(C)(C)S[C@@H]12`, the call in assay [1] and in assay [2] was inactive.
For `C[C@]12CC[C@@H]3c4ccc(OC(=O)N(CCCl)CCCl)cc4CC[C@H]3[C@@H]1CC[C@@H]2OP(=O)(O)O`, the outcome in assay [1] and in assay [2] was inactive. Besides, in assay [3], the cell viability, % of control (lower = more cytotoxic) came out at 99.3%.
On to `CC(=O)O[C@H]1C(=O)[C@@]2(C)[C@H]([C@H](OC(=O)c3ccccc3)[C@]3(O)C[C@H](OC(=O)[C@H](O)[C@@H](NC(=O)c4ccccc4)c4ccccc4)C(C)=C1C3(C)C)[C@]1(OC(C)=O)CO[C@@H]1C[C@@H]2O`, for which the result in assay [4] and in assay [2] was inactive.
In general, AC50 refers to the concentration giving half of the maximal activity seen. As for `COc1cc([C@@H]2c3cc4c(cc3C(O[C@@H]3O[C@@H]5CO[C@@H](C)O[C@H]5[C@H](O)[C@H]3O)C3COC(=O)[C@@H]32)OCO4)cc(OC)c1OP(=O)(O)O` (stereo partly drawn), the AC50 in assay [2] is 7.08 µM (active).
Still for that read-out and setting: with `CN1CCN(C(c2ccccc2)c2ccc(Cl)cc2)CC1` (stereo not drawn) the figure was 10 µM (active).
For `CN=C1CN(O)C(c2ccccc2)=c2cc(Cl)ccc2=N1`, in assay [4], the result was inactive. Also, the AC50 in assay [2] was 12.6 µM (active).
For the molecule `O=C(O)C[C@H](O)C[C@H](O)/C=C/c1c(C2CC2)nc2ccccc2c1-c1ccc(F)cc1`, in assay [2], the outcome was inactive.
Take `COc1ccc2c(c1)C13CCCC[C@@H]1C(C2)N(C)CC3` (stereo partly drawn): the outcome in assay [2] was inactive.
With `CC[C@H]1OC(=O)[C@H](C)[C@@H](O[C@H]2C[C@@](C)(OC)[C@@H](O)[C@H](C)O2)C(C)[C@@H](O[C@@H]2O[C@H](C)C[C@H](N(C)C)[C@@H]2O)[C@](C)(OC)C[C@@H](C)C(=O)[C@H](C)[C@@H](O)[C@]1(C)O` (stereo partly drawn), the outcome in assay [5] is “inactive [Channel type: confirmation]”. Further, the result in assay [6] was inactive. The AC50 in assay [2] is 7.94 µM (active).
`O=C(OC1C[C@@H]2CC3C[C@H](C1)N2CC3=O)c1c[nH]c2ccccc12` (stereo partly drawn): the result in assay [4] and in assay [2] was inactive.
On to `CC(C)NCC(O)c1cc(O)cc(O)c1` (stereo not drawn), for which the result in assay [5] and in assay [6] was inactive.
As to `CC[C@@H](C)CCCCC(=O)N[C@@H](CCNCS(=O)(=O)O)C(=O)N[C@H](C(=O)N[C@@H](CCNCS(=O)(=O)O)C(=O)N[C@H]1CCNC(=O)[C@H]([C@@H](C)O)NC(=O)[C@H](CCNCS(=O)(=O)O)NC(=O)[C@H](CCNCS(=O)(=O)O)NC(=O)[C@H](CC(C)C)NC(=O)[C@@H](CC(C)C)NC(=O)[C@H](CCNCS(=O)(=O)O)NC1=O)[C@@H](C)O` (X1-[Dab(CH2SO3H)]T[Dab(CH2SO3H)][Dab][Dab(CH2SO3H)][dL]L[Dab(CH2SO3H)][Dab(CH2SO3H)]T; lactam 4-C), in assay [2], the outcome was inactive.
In the case of `CC(C)C[C@H]1C(=O)N2CCC[C@H]2[C@]2(O)O[C@](NC(=O)[C@@H]3C=C4c5cccc6[nH]c(Br)c(c56)C[C@H]4N(C)C3)(C(C)C)C(=O)N12`, the outcome in assay [4] and in assay [2] was inactive.
Regarding `O=C(O[C@H]1CN2CCC1CC2)N1CCc2ccccc2[C@@H]1c1ccccc1`, the AC50 in assay [2] was 7.94 µM (active).
As for `O=C(C1CCCCC1)N1CC(=O)N2CCCc3ccccc3C2C1` (stereo not drawn), the outcome in assay [5] and in assay [6] was inactive.
Consider `COc1cccc2c1C(=O)c1c(O)c3c(c(O)c1C2=O)C[C@@](O)(C(C)=O)C[C@H]3O[C@H]1C[C@H](N)[C@H](O)[C@H](C)O1`, for which the outcome in assay [5] is “inactive [Channel type: confirmation]”. Moreover, the result in assay [6] was inactive. In assay [2], the AC50 is 5.62 µM (active).
Turning to `COc1cc([C@@H]2c3cc4c(cc3[C@@H](O[C@@H]3O[C@@H]5CO[C@@H](c6cccs6)O[C@@H]5[C@H](O)[C@@H]3O)[C@H]3COC(=O)[C@H]23)OCO4)cc(OC)c1O`, the outcome in assay [2] was inactive.
`CN1CCN(CCC=C2c3ccccc3Sc3ccc(S(=O)(=O)N(C)C)cc32)CC1`: the outcome in assay [5] was “inactive [Channel type: confirmation]”. Further, the AC50 in assay [2] is 4.47 µM (active).
Regarding `CCCCC(CC)CN1CN(CC(CC)CCCC)CC(C)(N)C1` (stereo not drawn), the result in assay [5] and in assay [6] was inactive.
Consider `COc1cc(NS(C)(=O)=O)ccc1Nc1c2ccccc2nc2ccccc12`, for which the call in assay [4] and in assay [2] was inactive.
Take `C[C@@H]1O[C@@H](O[C@H]2CC[C@@]3(C)[C@H](CC[C@@H]4[C@H]3C[C@@H](O)[C@]3(C)[C@@H](C5=CC(=O)OC5)CC[C@]43O)C2)C[C@H](O)[C@@H]1O[C@H]1C[C@H](O)[C@H](O[C@H]2C[C@H](O)[C@@H](O)[C@@H](C)O2)[C@H](C)O1` (stereo in doubt): the outcome in assay [5] was “inactive [Channel type: confirmation]”. Besides, the result in assay [6] was inactive. Further, the AC50 in assay [2] is 0.794 µM (active).
In the case of `CC(C)NCC(O)c1ccc(NS(C)(=O)=O)cc1` (stereo not drawn), the outcome in assay [2] was inactive.
In the case of `CN1CCN2c3ncccc3Cc3ccccc3C2C1` (stereo not drawn), the result in assay [2] was inactive.
Regarding `C=CC[C@@H]1C=C(C)C[C@H](C)C[C@H](OC)[C@H]2O[C@@](O)(C(=O)C(=O)N3CCCC[C@H]3C(=O)O[C@H](C(C)=C[C@@H]3CC[C@H](O)[C@H](OC)C3)[C@@H](C)[C@@H](O)CC1=O)[C@@H](C)C[C@@H]2OC`, the outcome in assay [2] was inactive.
Regarding `CN1[C@@H]2CC[C@H]1CC(OC(c1ccccc1)c1ccccc1)C2` (stereo partly drawn), the outcome in assay [5] is “inactive [Channel type: confirmation]”. Also, the result in assay [6] was inactive. The AC50 in assay [2] is 3.55 µM (active).
As for `CO[C@H]1C[C@@H]2CC[C@@H](C)[C@@](O)(O2)C(=O)C(=O)N2CCCC[C@@H]2C(=O)O[C@H]([C@H](C)C[C@@H]2CC[C@H](OCCO)[C@H](OC)C2)CC(=O)[C@H](C)C=C(C)[C@@H](O)[C@@H](OC)C(=O)[C@H](C)C[C@H](C)C=CC=CC=C1C`, in assay [5], the outcome is “inactive [Channel type: confirmation]”. For the same molecule, the result in assay [6] was inactive. For the same molecule, the AC50 in assay [2] was 14.1 µM (active). Moreover, the Potency in assay [7] was 23.5 µM (active).
Turning to `CCN(CC)CC#CCOC(=O)C(O)(c1ccccc1)C1CCCCC1` (stereo not drawn), the outcome in assay [2] was inactive.
Still for that read-out and setting: the same measure for `CN1C[C@H](C(=O)N[C@]2(C)O[C@@]3(O)[C@@H]4CCCN4C(=O)[C@H](Cc4ccccc4)N3C2=O)C=C2c3cccc4[nH]cc(c34)C[C@H]21`: “inactive”; for `CCOC(=O)C1=C(COCCN)NC(C)=C(C(=O)OC)C1c1ccccc1Cl` (stereo not drawn): “inactive”.
Turning to `COC(=O)N/N=C/c1c[n+]([O-])c2ccccc2[n+]1[O-]`, the outcome in assay [5] and in assay [6] was inactive.
`CC(=O)OCC(=O)[C@@]1(OC(C)=O)[C@@H](C)C[C@H]2[C@@H]3C[C@H](F)C4=CC(=O)C=C[C@]4(C)[C@@]3(F)[C@@H](O)C[C@@]21C`: the result in assay [5] and in assay [6] was inactive.
For the molecule `C[C@](O)(CS(=O)(=O)c1ccc(F)cc1)C(=O)Nc1ccc(C#N)c(C(F)(F)F)c1`, in assay [2], the result was inactive. In assay [3], this molecule came in with a cell viability, % of control (lower = more cytotoxic) of 14%.
